Only some compounds are listed: those with a hit (about 4.4% of all), similar ones and a draw of the others.
PfHsp90 yeast 2: reduces growth (ATP signal) of yeast expressing P. falciparum Hsp90 | S. cerevisiae expressing PfHsp90, BacTiter-Glo ATP, 48 h; yeast lacking PDR1 and PDR3 efflux regulators | inhibition, % at 9.4 µM | hit rate 0.32% among 310,000 | AID 504621;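 active = every replicate shows inhibition above about 80%, whatever the replicate mean, limit read from the data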
tim10-1 inh: tim10-1 yeast growth inhibition; S. cerevisiae tim10-1 ts strain growth, BacTiter-Glo, 24 h; inhibition, % at 20 µM; hit rate 2.2% among 330,000;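 active = inhibition of at least 40%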;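 note: mutant grown at 25 °C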
TIM10 inh: TIM10 yeast growth inhibition; S. cerevisiae TIM10 strain growth, BacTiter-Glo luminescence, 24 h; inhibition, % at 10 µM; hit rate 1.4% among 330,000; AID 463195;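 active = inhibition of 40% or more at the single tested concentration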;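 note: wild-type TIM10 isogenic control strain grown at permissive 25 °C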
SKKanGAS inh: blocks kanamycin growth of S. pyogenes SKKanGAS strain; AID 1662; BacTiter-Glo, 6 h; inhibition, % at 7.5 µM; hit rate 1.3% among 300,000;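 active = mean replicate score, as percent of positive control median, at least 50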;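 note: strain carries kanamycin resistance gene driven by streptokinase promoter and grows in 40 µg/ml kanamycin; loss of luminescence reflects streptokinase promoter inhibition or plain growth inhibition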
tim23-1 inh: growth inhibitors of tim23-1 mutant yeast | inhibition, % at 20 µM | hit rate 1.3% among 330,000 | S. cerevisiae tim23-1 growth, BacTiter-Glo luminescence, 24 h;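 active = growth inhibition of the mutant yeast at or above 50%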;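 note: temperature-sensitive mutant grown at 25 °C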
Each line names hits and unclear results; the compound was inactive in the other large screens.

Cc1cccc(NS(=O)(=O)c2cn(C)c(=O)n(C)c2=O)c1C	none
Cc1cc(C)nc(N2C(=O)CC(Cc3ccc(Cl)cc3)C2=O)n1 (centres undefined)	none
O=C(Cc1coc2ccc3ccccc3c12)N1CCCC1	none
CCCn1c(CN2CCN(C(=O)c3ccco3)CC2)nc2cc(S(=O)(=O)N(C)C)ccc21	none (no result: SKKanGAS inh)
CCOc1ccc(N(C)c2ccc(/C=C3/SC(=S)NC3=O)cc2)cc1	SKKanGAS inh 64.8
Cc1c(S(=O)(=O)N2CCN(c3cccc(C(F)(F)F)c3)CC2)c(=O)n(C)c(=O)n1C	none
CCCCc1ccc(NC(=S)NCc2ccccc2OC)cc1	SKKanGAS inh 59
CCOC(=O)C1=C(CC)Nc2ccccc2N=C1NC(=O)c1cc(S(=O)(=O)N2CCOCC2)ccc1C	none (no result: PfHsp90 yeast 2, SKKanGAS inh)
COc1cc([N+](=O)[O-])cc(/C=N/NC(=O)C(C)Nc2ccccc2C)c1O (centres undefined)	none
COc1ccc(CCN2CC(C(=O)NCCc3ccccn3)CCC2=O)cc1 (centres undefined)	SKKanGAS inh 49.8
O=C(NCCSCc1c(F)cccc1Cl)Nc1ccccc1	none
COc1ccc(C(=O)O/N=C2\C(=O)N(C)c3ccccc32)cc1	PfHsp90 yeast 2 105.3
CC(=O)NC(C)c1cc(Cl)c2ccccc2c1O (centres undefined)	none (no result: SKKanGAS inh)
CCCc1nc2ccccc2c(=O)n1/N=C/c1c(C)[nH]n(-c2ccc(C)cc2)c1=O	SKKanGAS inh 96.6
CCCN(C(=O)C(=O)Nc1ccc2nc3n(c(=O)c2c1)CCCCC3)c1ccc(OCC)cc1	none
COc1cnc(-c2ccccn2)nc1Oc1c(C)cccc1C	SKKanGAS inh 56.8
CC(C)c1ccc(S(=O)(=O)/N=C2\C=C(NS(=O)(=O)c3ccccc3)C(=O)c3ccccc32)cc1	none (no result: tim10-1 inh, TIM10 inh, tim23-1 inh)
CC(C)C1C(c2ccccc2)N(C)C(c2ccccc2)CC1(O)c1ccccc1 (centres undefined)	SKKanGAS inh 88
O=S(=O)(Nc1ccccc1)C1CCCCC1	none (no result: tim10-1 inh, TIM10 inh, SKKanGAS inh, tim23-1 inh)
O=C1C=CC(=O)N1c1ccc2ccccc2c1	PfHsp90 yeast 2 116.3 (no result: tim10-1 inh, TIM10 inh, SKKanGAS inh, tim23-1 inh)
O=C(N/N=C/c1ccccc1)c1cccc2ccccc12	none
CCOC(=O)C1=C(COC(=O)c2cc(S(=O)(=O)N3CCOCC3)ccc2F)NC(=O)NC1C (centres undefined)	none (no result: tim10-1 inh, TIM10 inh, SKKanGAS inh, tim23-1 inh)
COc1cccc(-c2nc(NC3CCCC3)c3ccccc3n2)c1O	PfHsp90 yeast 2 116.9, SKKanGAS inh 55.5
Cc1cc(C)c2sc(NNC(=O)c3ccc(S(=O)(=O)N4CCc5ccccc5C4)cc3)nc2c1	SKKanGAS inh 65
Fc1ccc(CO/N=C/C2=C(Cl)c3ccccc3CC2)cc1	SKKanGAS inh 79.0
O=C1C(F)=CC(COC(c2ccccc2)(c2ccccc2)c2ccccc2)OC1n1cc(F)c(=O)[nH]c1=O (centres undefined)	PfHsp90 yeast 2 102 (no result: tim10-1 inh, TIM10 inh, SKKanGAS inh, tim23-1 inh)
Cc1onc(-c2c(F)cccc2Cl)c1C(O)c1ccc(F)cc1 (centres undefined)	none (no result: PfHsp90 yeast 2)
Cc1cccc(OCCn2c(NC(=O)c3ccco3)nc3ccccc32)c1	SKKanGAS inh 62.0
CC(C)CSC1=NSC2=NC(=O)/C(=C\c3coc4ccccc4c3=O)C(=N)N12	SKKanGAS inh 60.8
O=C(COC(=O)c1ccc(O)cc1O)NC1CC1	none (no result: SKKanGAS inh)
O=C1C=CC(=Nc2ccc(F)cc2)O1	PfHsp90 yeast 2 119 (no result: tim10-1 inh, TIM10 inh, SKKanGAS inh, tim23-1 inh)
Cc1cccc(C)c1OC(=O)C(c1ccccc1)c1ccccc1	SKKanGAS inh 70.9
Cc1ccc(NC(=O)c2nc(S(=O)(=O)Cc3ccccc3)ncc2Cl)cc1	PfHsp90 yeast 2 104
COc1ccc2nc(N/C(N)=N/C(=S)Nc3c(C)cccc3C)nc(C)c2c1	SKKanGAS inh 50.7
Cc1csc(CNc2ncnc3ccc(-c4cccc(Cl)c4)cc23)c1	PfHsp90 yeast 2 122.1 (no result: SKKanGAS inh)
O=C(Nc1nccs1)c1sc2ccccc2c1Cl	SKKanGAS inh 49.6
CC(=NCc1ccco1)c1c(C)[nH]n(-c2nc3ccccc3s2)c1=O	none
CC(C)(C)c1ccc(C(=O)N/N=C/c2ccccn2)cc1	SKKanGAS inh 63.4
CCCCN(CCCC)c1cc(C)nc(-c2ccccc2O)n1	SKKanGAS inh 53.9
CCC(=O)O[C@@H]1CC(=O)O[C@H](C)CC=CC=C[C@@H](O)[C@H](C)C[C@H](CC=O)[C@H](O[C@H]2O[C@H](C)[C@@H](O[C@H]3C[C@@](C)(O)[C@@H](OC(=O)CC)[C@H](C)O3)[C@H](N(C)C)[C@H]2O)[C@H]1OC	SKKanGAS inh 110 (no result: PfHsp90 yeast 2, tim10-1 inh, TIM10 inh, tim23-1 inh)
CCOC(=O)c1c(C)oc2c1c(C(c1cccnc1)N1CCOCC1)c(O)c1ccccc12 (centres undefined)	PfHsp90 yeast 2 90.9
Cc1ccc(/C(O)=C/C(=O)C(=O)NC23CC4CC(CC(C4)C2)C3)cc1	SKKanGAS inh 53.6
COc1ccc(Br)cc1/C=N/NC(=O)CNC(=O)C1COc2ccccc2O1 (centres undefined)	none
CCOC(=O)C1(CCOC)CCN(Cc2cnc(-c3cccc(C)c3)nc2)CC1	none
O=C(COC(=O)CNC(=O)c1ccccc1Cl)NC1CC1	none (no result: SKKanGAS inh)
CCOC(=O)c1nn(-c2ccc(C)cc2)c(=O)cc1OCC(=O)N1CCN(c2ccccc2)CC1	none
O=C(NOCc1cscn1)Nc1ccccc1	none (no result: tim10-1 inh, TIM10 inh, SKKanGAS inh, tim23-1 inh)
CCc1ccc(C2=NN(c3ccc(S(N)(=O)=O)cc3)C(c3ccc(F)cc3)C2)cc1 (centres undefined)	SKKanGAS inh 102.4
COc1cc2c(cc1NC(=O)CSc1ccccc1)oc1ccccc12	none
S=c1[nH]nc(-c2cccs2)n1/N=C/c1c(Cl)cccc1Cl	SKKanGAS inh 63
O=C(Nc1ccc(Cl)c(Cl)c1)Nc1nccs1	SKKanGAS inh 54.7
O=C(c1ccsc1)N1CCCC(N2CCOCC2)C1 (centres undefined)	none
CC(C)Cn1c(=O)c(C(=O)Nc2ccncc2)c(O)c2ccccc21	PfHsp90 yeast 2 106, SKKanGAS inh 96
CC1CCCN(C(=O)c2ccc(-c3ccccc3Cl)o2)C1 (centres undefined)	none
COc1cc(/C=C2/CC/C(=C/c3ccc(O)c(OC)c3)C2=O)ccc1O	SKKanGAS inh inconclusive
COc1ccc(/C=N/Nc2cc(C)nc(-n3nc(C)cc3C)n2)c(OC)c1	SKKanGAS inh 103
O=C(CCc1ccccc1)NNC(=S)NC(=O)c1ccc(Cl)cc1	SKKanGAS inh 61 (no result: PfHsp90 yeast 2)
CC(C)OCCCn1c(=S)[nH]c2ncccc2c1=O	none
O=C(NCC(c1ccco1)N1CCCC1)c1cn(-c2ccccc2)nc1-c1ccc(F)cc1 (centres undefined)	none (no result: PfHsp90 yeast 2, SKKanGAS inh)
Cc1cccc(CC(Cc2nc3ccccc3[nH]2)c2nc3ccccc3[nH]2)c1 (centres undefined)	SKKanGAS inh 60.9
CCCn1c(NC(=O)c2cccc(C)c2C)nc2ccccc21	SKKanGAS inh 52
CCOc1cc(/C=N/Nc2cc(C)nc(-n3nc(C)cc3C)n2)ccc1O	SKKanGAS inh 66
